The list is not random: actives were taken first. Their share in the collection is about 2.7%.
EWS-Fli block = EWS/Fli transcriptional activity inhibition; A673 NR0B1-luciferase reporter, viability-normalised; inhibition, % at 12.6 µM; 0.67% of 350,000 active;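 active means mean inhibition of at least 50% after viability correction, with every replicate also passing that limit; inconclusive means mean reaches 50% but only one of two replicates passes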;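 further: firefly luciferase signal divided by Alamar Blue viability fluorescence both relative to DMSO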
CFTR F508del cor = CFTR F508del correction in bronchial cells; AID 720511; activity (quench increase), % at 7.58 µM; 0.36% of 350,000 active; CFBE cells, YFP halide quenching; stimulated with forskolin plus potentiator P3; % fluorescence drop versus neutral controls;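 active means mean added fluorescence quench of at least 8% versus neutral control, with both replicates also reaching 8%; inconclusive means only one of the mean or replicate conditions met; inactive means mean below 8% and not both replicates reaching 8%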;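 further: cells transiently co-express mutant CFTR-F508del with the halide-sensitive YFP; corrector assay measuring rescue of mutant channel to the surface after 24 h compound exposure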
PAX8 reporter = inhibitors of PAX8 transcriptional activity in RMG-I cells; RMG-I TPO-luciferase reporter, SteadyGlo, 24 h; inhibition, % at 12.6 µM; 1.2% of 360,000 active; AID 652154;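 active means mean replicate inhibition at least 60% with every replicate also reaching 60%; inconclusive means only one of the two criteria is met; inactive means mean below 60% and not all replicates reaching 60%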;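 further: luciferase light reporting Pax8 driven TPO promoter activity; plate controls were median of neutral control wells for no effect and mitoxantrone controls for full effect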
PGC1a acetyl inh = PGC1a acetylation modulation, inhibitor mode | AID 651687 | inhibition, % at 15.6 µM | U2OS PGC1a acetylation, AlphaScreen anti-acetyl-lysine; with virally co-expressed GCN5 acetyltransferase | 0.17% of 350,000 active;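 active means every replicate shows inhibition of at least 40%; inconclusive means mean inhibition at least 40% but some replicate below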;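 further: 0% = neutral control wells and 100% = positive control wells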
GSIS activator = GLuc luminescence reporter in INS-1E cells, primary screen for activators of glucose-dependent secretion of insulin | AID 743287 | 0.61% of 370,000 active | INS-1E GLuc reporter insulin secretion, 2-3 h | activation, % at 16.6 µM;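 active means lowest replicate activation of at least 40%, so every replicate reaches that level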;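 further: 0% = median of neutral control wells and 100% = median of IBMX positive control wells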
Env fusion inh = blocks HIV Env-driven cell-cell fusion; 1.1% of 360,000 active; inhibition, % at 12.3 µM; HeLa-JRFL Env/CEM21 cell fusion, luciferase;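 active means mean replicate inhibition score of at least 50 and every replicate individually at or above 50; inconclusive means only one of the two criteria met; inactive means mean below 50 and not all replicates reaching 50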;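 further: 0% = plate neutral controls and 100% = maraviroc near 300 nM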
DNA binder FP = binds DNA displacing acridine orange. shares compounds with EWS-Fli block. salmon sperm DNA acridine orange fluorescence polarization. AC35, µM (highest dose often 68 µM), inactives show at the highest dose activity change, negative = DNA binding. 2% of 640 active. AID 720586;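 active means fitted curve reaches a 35% signal fall AC35 below twice the sample's top valid tested dose, actives reach about 48 µM in these data; inactive means the rest, including activity in the rising direction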;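 further: lower polarization ratio signals compound binding to DNA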
Starred values were filed as active, the others as inactive; i = inactive; ? = inconclusive; / = no result shown; ! = a repeat was not active; [ ] = dose if it differs, or a comment.

SMILES	EWS-Fli block	CFTR F508del cor	PAX8 reporter	PGC1a acetyl inh	GSIS activator	Env fusion inh	DNA binder FP
COc1ccc(CCC(C)NCc2ccc(F)cc2)cc1 (stereo unspecified)	2	0	6	/	8	?	/
COc1ccccc1N(/N=C1\Sc2ccccc2C1=O)C(C)=O	54*	-2	-114	/	/	i	-12%
O=C1c2ccccc2C(=O)c2cc(N3CCCCC3)ccc21	83*	1	9	5	-4	-139	-10%
COc1cc(OC)cc(-c2cc3nc(C)c(CCC(=O)O)c(C)n3n2)c1	77*	-2	56	2	/	73*	44µM*
CO[C@H]1CN(C)C(=O)c2cc(NC(=O)NC(C)C)ccc2OC[C@H](C)N(Cc2ccc(-c3ccccn3)cc2)C[C@@H]1C	51*	-2	/	?	-42	/	12%
Cc1ccc(S(=O)(=O)Nc2ccc3c(c2)CC(=O)N([C@H](C)CO)C[C@H](C)[C@H](CN(C)C(=O)Nc2ccc(F)cc2)O3)cc1	2	1	6	-4	-12	/	/
CC1(C)N=C(N)N=C(N)N1c1ccc(OCCCOc2ccccc2)c(Cl)c1	59*	5	71*	3	-2	2	-3%
CC(=O)NC[C@@H]1[C@@H](c2ccc(C3=CCCC3)cc2)[C@@H](CO)N1C(=O)CN(C)C	/	1	/	/	0	/	/
C[C@H]1CN([C@@H](C)CO)C(=O)c2cc(NC(=O)Nc3ccccc3)ccc2O[C@H]1CN(C)S(=O)(=O)c1ccc(Cl)cc1	6	-2	15	0	-22	/	/
O=C1Nc2cc(C(=O)NCCN3CCCCCC3)ccc2S/C1=C\c1ccccc1	60*	1	20	-21	40	-1	-1%
Nc1nc(N)c2c(ccc3nccc32)[nH]1	56*	0	16	/	-2	-8	-12%
Cc1ccc(N=C2NC(=O)/C(=C\c3cccs3)S2)cc1C	58*	/	-64	/	33	-27	2%
CCCCOC(=O)c1nc(Cl)c(Cl)c(N)c1Cl	4	/	34	-8	3	-45	/
Cc1ccc(NC(=O)COC(=O)c2ccc3c(c2)OCO3)cc1S(=O)(=O)N1CCCCC1	72*	/	3	/	-1	10	-5%
Cc1c(N=Cc2cc(Br)cc(Br)c2O)cccc1C(=O)O	74*	/	-13	/	-18	20	-7%
CCN1[C@@H]2Cn3c(ccc(C4=CCCC4)c3=O)[C@H]1[C@@H](C(=O)NC1CCCC1)[C@@H]2CO	-1	0	3	-5	0	/	/
CCCCCc1cc(=O)oc2c(C(CCN(CC)CC)c3cc(OC)c(OC)c(OC)c3)c(OC)cc(OC)c12 (stereo unspecified)	51*	-2	15	/	63*	-8	/
CCOC(=O)C1CCCCN1C(=O)CCc1c(C)nc2cc(-c3ccccc3)nn2c1C (stereo unspecified)	51*	2	-30	-19	0	61*	-5%
COCC(=O)Nc1ccc2c(c1)[C@@H]1C[C@@H](CC(=O)NCc3ccccn3)O[C@H](CO)[C@@H]1O2	10	-6	-15	4	2	0[16.7 µM]	/
CN1c2ccc(-c3ccc(C#N)cc3)cc2[C@H]2[C@H](CCN2S(=O)(=O)c2cccc(F)c2)[C@@H]1CO	61*	?	73*	24	-3	/	-11%
CSc1nsc(SC)c1NC(=O)N1CCCCC1	/	/	/	-8	18	/	/
CCC(=O)N(C)C[C@@H]1Oc2cc(-c3ccc(OC)cc3)ccc2S(=O)(=O)N([C@H](C)CO)C[C@@H]1C	-5	-2	-2	-6	1	3[16.7 µM]	/
COc1ccc(Cc2nnc(NC(=O)c3ccc(F)cc3)s2)cc1OC	-6	8.6*	21	-11	-19	-65	/
CC(=O)Nc1ccc(S(=O)(=O)N2CCC(C(=O)NCc3ccco3)CC2)cc1	6	-2	1	/	33	-25	/
Cc1ccccc1S(=O)(=O)N1CC[C@@H]2[C@@H](CO)Nc3ccc(-c4ccc(C#N)cc4)cc3[C@@H]21	54*	1	24	18	5	/	-17%
SMILES	EWS-Fli block	CFTR F508del cor	PAX8 reporter	PGC1a acetyl inh	GSIS activator	Env fusion inh	DNA binder FP
CC(C)(C)c1ccc(Oc2ccc(NC(=O)C3CC=CCC3C(=O)O)cc2)cc1 (stereo unspecified)	70*	-5	12	-7	-3	-15	-14%
CN(C)C(=O)c1cccc(-c2ccc(C3[C@@H]4CN(Cc5nccs5)C[C@H]3N4)cc2)c1 (stereo partly specified)	59*!	2	-9	9	9	/	-3%
C[C@@H]1CCCCO[C@@H](CN(C)C(=O)Cc2ccccc2)[C@H](C)CN([C@@H](C)CO)C(=O)c2cc(NC(=O)Nc3ccc(C(F)(F)F)cc3)ccc2O1	4	3	71*	/	5	-1[16.7 µM]	/
CCCC#Cc1ccc2c(c1)O[C@@H](CN(C)Cc1cccnc1)[C@@H](C)CN([C@H](C)CO)S2(=O)=O	-1	/	7	-11	-31	0[16.7 µM]	/
COc1cccc(-c2ccc3c(c2)[C@H]2[C@H](CCN2C(=O)NC2CCCC2)[C@H](CO)N3C)c1	-13	-2	-15	-31	-5	/	/
CN1C/C(=C/c2ccsc2)C(=O)/C(=C/c2ccsc2)C1	61*	/	8	-22	-8	-39	-13%
O=C(C[C@H]1C=C[C@@H](NC(=O)C2CC2)[C@@H](CO)O1)Nc1nccs1	-4	1	1	2	5	-23[16.7 µM]	/
CCOC(=O)C1=C(C)Nc2nc(SCc3cccnc3)nn2C1c1ccc(OC)cc1 (stereo unspecified)	8	-2	12	-15	6	62*	/
COc1ccccc1N(C)S(=O)(=O)c1ccc(Cl)c(C(=O)NNC(=O)c2ccccc2O)c1	/	-4	26	10	-23	-2	/
Cc1ccsc1C(=O)OCC(=O)c1cc(C)n(C)c1C	63*	-1	48	-16	4	/	-11%
O=C(NNC(=O)C1CCN(S(=O)(=O)c2cccc(C(F)(F)F)c2)CC1)C1CC1	-7	0	4	/	-2	10	/
COc1ccc(CNC(=O)C[C@H]2C=C[C@@H](NC(=O)Nc3ccc4c(c3)OCO4)[C@H](CO)O2)cc1	-10	-2	-13	-4	-6	-3[16.7 µM]	/
CCCc1cnc(Nc2nc(C(N)Cc3ccc(OC)cc3)cs2)nc1 (stereo unspecified)	20	1	7	-6	/	-48	/

Source: PubChem BioAssay (Broad Institute)
